From PubChem BioAssay (NCI)
About 79,000 compounds went through this panel and 15% of them were active in at least one assay; those are over-represented in the sample as a whole. Calls of active or inactive are those of the source. No stated cut-off is given here; in the data, active means growth inhibition above about 70%; inactive means the rest.

Tests used:
[1] = NCI Yeast Anticancer Drug Screen. Data for the rad52 strain (AID 147);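 further: 0% = growth of vehicle-treated control cultures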; conditions: S. cerevisiae rad52 mutant growth inhibition, active compounds read high
Summary of the method: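 Growth of repair-deficient yeast cells was compared between compound-treated and vehicle-treated cultures to give percent inhibition.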

[2] = NCI Yeast Anticancer Drug Screen. Data for the wt1 strain (AID 149);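 further: 0% = growth of vehicle-treated wt1 cultures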; conditions: S. cerevisiae wt1 strain (SPY 50644) growth inhibition, active compounds read high
Summary of the method: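 Measured: growth of wt1 yeast under compound versus vehicle treatment, reported as inhibition.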

[3] = NCI Yeast Anticancer Drug Screen. Data for the rad50EPP+ strain (AID 151);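 further: 0% = growth of vehicle-treated control cultures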; conditions: S. cerevisiae rad50 mutant strain, active compounds read high
Summary of the method: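 Measured: growth inhibition of rad50EPP+ yeast. Reference: vehicle-treated controls. Screen uses strains with defined genetic alterations in DNA damage repair or cell cycle control.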

[4] = NCI Yeast Anticancer Drug Screen. Data for the mgt1 strain (AID 153); conditions: S. cerevisiae mgt1 mutant growth inhibition, active compounds read high
Summary of the method: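 Compounds were applied to mgt1 mutant yeast, and growth was then compared against vehicle-treated control cultures to give percent inhibition.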

[5] = NCI Yeast Anticancer Drug Screen. Data for the rad50 strain (AID 155);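 further: 0% = growth of vehicle-only cultures of the same strain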; conditions: S. cerevisiae rad50 strain growth inhibition, active compounds read high
Summary of the method: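 Growth of the mutant yeast was measured after compound exposure and referenced to vehicle-treated cultures.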

[6] = NCI Yeast Anticancer Drug Screen. Data for the mec2-1 strain (AID 157); conditions: S. cerevisiae mec2-1 strain, active compounds read high
Summary of the method: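 Compounds were applied to mec2-1 yeast cells. Their growth was then compared with that of vehicle-treated cultures to give growth inhibition.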

[7] = NCI Yeast Anticancer Drug Screen. Data for the rad14 strain (AID 159);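 further: 0% = growth of vehicle-treated control cultures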; conditions: S. cerevisiae rad14 strain growth inhibition, active compounds read high
Summary of the method: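 Here, inhibition of yeast growth was measured after compound exposure, using a strain with a genetic defect in DNA damage repair and vehicle-treated cultures as the reference.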

[8] = NCI Yeast Anticancer Drug Screen. Data for the sgs1 mgt1 strain (AID 161);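 further: 0% = growth of cultures given vehicle only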; conditions: S. cerevisiae sgs1 mgt1 strain, active compounds read high
Summary of the method: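 Yeast cells carrying a defined DNA-repair defect were exposed to test compounds. Growth inhibition was measured relative to vehicle-treated controls.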

[9] = NCI Yeast Anticancer Drug Screen. Data for the CLN2oe strain (AID 163);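 further: 0% = growth of vehicle-only control cultures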; conditions: S. cerevisiae CLN2oe strain, active compounds read high
Summary of the method: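 Cells of an engineered yeast line with disturbed cell-cycle regulation are treated with compound. Inhibition of growth is then calculated relative to the vehicle-treated reference.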

[10] = NCI Yeast Anticancer Drug Screen. Data for the cln2 rad14 strain (AID 165);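 further: 0% = growth equal to vehicle treated cultures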; conditions: S. cerevisiae cln2 rad14 strain, active compounds read high
Summary of the method: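 Strain: cln2 rad14 yeast, altered in cell cycle control and DNA damage repair. Read-out: growth inhibition vs vehicle.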

[11] = NCI Yeast Anticancer Drug Screen. Data for the bub3 strain (AID 167); conditions: S. cerevisiae bub3 mutant strain, active compounds read high
Summary of the method: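 Whole-cell yeast assay. The mutant strain was incubated with compounds, and growth inhibition was determined by comparison with vehicle-treated cells.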

[12] = NCI Yeast Anticancer Drug Screen. Data for the wt2 strain (AID 169);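 further: 0% = growth of vehicle-treated yeast cultures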; conditions: S. cerevisiae wt2 strain growth inhibition, active compounds read high
Summary of the method: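 Growth of compound-treated yeast is measured and expressed as inhibition relative to vehicle-only controls.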

[13] = NCI Yeast Anticancer Drug Screen. Data for the mlh1 strain (AID 171);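 further: 0% = growth of vehicle-treated control cultures of the same strain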; conditions: S. cerevisiae mlh1 strain growth inhibition, active compounds read high
Summary of the method: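 Test agents were incubated with yeast bearing a defined DNA damage repair or cell cycle control alteration; values are growth inhibition normalised to vehicle-treated cultures.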

[14] = NCI Yeast Anticancer Drug Screen. Data for the sgs1 strain (AID 173);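 further: 0% = growth of vehicle-only control cultures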; conditions: S. cerevisiae sgs1 mutant, active compounds read high
Summary of the method: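 Strain with an altered DNA repair or cell cycle pathway exposed to compound. Growth then measured. Value = inhibition versus vehicle control.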

[15] = NCI Yeast Anticancer Drug Screen. Data for the mlh1 rad18 strain (AID 175); conditions: S. cerevisiae mlh1 rad18 strain growth inhibition, active compounds read high
Summary of the method: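 A repair-deficient yeast strain is exposed to test compound, and growth is scored relative to vehicle-treated controls.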

[16] = NCI Yeast Anticancer Drug Screen. Data for the rad18 strain (AID 177); conditions: S. cerevisiae rad18 mutant growth inhibition, active compounds read high
Summary of the method: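 DNA-repair-defective yeast; compound treatment; growth inhibition scored against vehicle.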

[17] = at 5.0 µM (retest, dose inferred, filed as 0.5)
[18] = at 50.0 µM (retest, dose inferred, filed as 5.0)

Measured: growth inhibition

COc1cccc2nc3ccccc3nc12
inactive: [1]; at 1.2 µM 1% | [1]; at 3.7 µM 7% | [1]; at 11.0 µM 34% | [2]; at 1.2 µM -2% | [2]; at 3.7 µM -2% | [2]; at 11.0 µM 3% | [2]; at 33.0 µM 45% | [3]; at 1.2 µM 1% | [3]; at 3.7 µM 8% | [3]; at 11.0 µM 34% | [4]; at 1.2 µM 1% | [4]; at 3.7 µM 1% | [4]; at 11.0 µM 6% | [5]; at 1.2 µM 2% | [5]; at 3.7 µM 15% | [5]; [17] -22% | [5]; at 11.0 µM 45% | [5]; [18] 65% | [6]; at 1.2 µM -2% | [6]; at 3.7 µM 2% | [6]; [17] -5% | [6]; at 11.0 µM 4% | [6]; at 33.0 µM 35% | [6]; [18] 17% | [6]; at 50.0 µM 31.3% | [7]; at 1.2 µM -2% | [7]; at 3.7 µM 0% | [7]; at 11.0 µM 2% | [7]; at 33.0 µM 30% | [8]; [17] -19% | [8]; [18] 5% | [8]; at 50.0 µM 4.55% | [9]; at 1.2 µM 0% | [9]; at 3.7 µM 1% | [9]; at 11.0 µM 1% | [9]; at 33.0 µM 48% | [10]; [17] -14% | [10]; [18] 18% | [10]; at 50.0 µM 9.4% | [11]; at 1.2 µM 1% | [11]; at 3.7 µM -11% | [11]; [17] -25% | [11]; at 11.0 µM 2% | [11]; at 33.0 µM 56% | [11]; [18] 19% | [11]; at 50.0 µM 24.9% | [12]; at 1.2 µM -2% | [12]; at 3.7 µM -1% | [12]; at 11.0 µM 8% | [12]; at 33.0 µM 50% | [13]; at 1.2 µM 0% | [13]; at 3.7 µM 3% | [13]; at 11.0 µM -2% | [13]; at 33.0 µM 51% | [14]; at 1.2 µM -6% | [14]; at 3.7 µM -8% | [14]; at 11.0 µM 0% | [14]; at 33.0 µM 38% | [15]; [17] -3% | [15]; [18] 36% | [15]; at 50.0 µM 43.1% | [16]; at 1.2 µM -3% | [16]; at 3.7 µM -2% | [16]; at 11.0 µM 16%
active: [1]; at 33.0 µM 90% | [1]; at 100.0 µM 97% | [2]; at 100.0 µM 91% | [3]; at 33.0 µM 79% | [3]; at 100.0 µM 94% | [4]; at 33.0 µM 75% | [4]; at 100.0 µM 95% | [5]; at 33.0 µM 91% | [5]; at 50.0 µM 83.6% | [5]; at 100.0 µM 97% | [6]; at 100.0 µM 89% | [7]; at 100.0 µM 82% | [9]; at 100.0 µM 91% | [11]; at 100.0 µM 94% | [12]; at 100.0 µM 96% | [13]; at 100.0 µM 97% | [14]; at 100.0 µM 88% | [16]; at 33.0 µM 84% | [16]; at 100.0 µM 95%

CCCC/C=C/C(CC)(C(=O)OCC)C(=O)OCC
inactive: [1]; at 1.2 µM -1% | [1]; at 3.7 µM -2% | [1]; at 11.0 µM -4% | [1]; at 33.0 µM -1% | [1]; at 100.0 µM -2% | [2]; at 1.2 µM -2% | [2]; at 3.7 µM -3% | [2]; at 11.0 µM -5% | [2]; at 33.0 µM -7% | [2]; at 100.0 µM -9% | [3]; at 1.2 µM -2% | [3]; at 3.7 µM 1% | [3]; at 11.0 µM -2% | [3]; at 33.0 µM 3% | [3]; at 100.0 µM 39% | [4]; at 1.2 µM -3% | [4]; at 3.7 µM -1% | [4]; at 11.0 µM -2% | [4]; at 33.0 µM -5% | [4]; at 100.0 µM -3% | [5]; at 1.2 µM -2% | [5]; at 3.7 µM -4% | [5]; [17] -9% | [5]; at 11.0 µM -3% | [5]; at 33.0 µM -3% | [5]; [18] -11% | [5]; at 50.0 µM 3.6% | [5]; at 100.0 µM -6% | [6]; at 1.2 µM 0% | [6]; at 3.7 µM -1% | [6]; [17] 5% | [6]; at 11.0 µM -2% | [6]; at 33.0 µM -1% | [6]; [18] 43% | [6]; at 50.0 µM -11.7% | [6]; at 100.0 µM -1% | [7]; at 1.2 µM -2% | [7]; at 3.7 µM -5% | [7]; at 11.0 µM -2% | [7]; at 33.0 µM -1% | [7]; at 100.0 µM 1% | [8]; [17] -3% | [8]; [18] 33% | [8]; at 50.0 µM 10.6% | [9]; at 1.2 µM -4% | [9]; at 3.7 µM 0% | [9]; at 11.0 µM -6% | [9]; at 33.0 µM -7% | [9]; at 100.0 µM -3% | [10]; [17] 6% | [10]; [18] 24% | [10]; at 50.0 µM 16.6% | [11]; at 1.2 µM 0% | [11]; at 3.7 µM -1% | [11]; [17] 11% | [11]; at 11.0 µM 1% | [11]; at 33.0 µM 6% | [11]; [18] 52% | [11]; at 50.0 µM 24.1% | [11]; at 100.0 µM 11% | [12]; at 1.2 µM -3% | [12]; at 3.7 µM -4% | [12]; at 11.0 µM -5% | [12]; at 33.0 µM -5% | [12]; at 100.0 µM -5% | [13]; at 1.2 µM -3% | [13]; at 3.7 µM -6% | [13]; at 11.0 µM -5% | [13]; at 33.0 µM -2% | [13]; at 100.0 µM 5% | [14]; at 1.2 µM -2% | [14]; at 3.7 µM 1% | [14]; at 11.0 µM 0% | [14]; at 33.0 µM 0% | [14]; at 100.0 µM 5% | [15]; [17] 7% | [15]; [18] 36% | [15]; at 50.0 µM -8.65% | [16]; at 1.2 µM -1% | [16]; at 3.7 µM 3% | [16]; at 11.0 µM 4% | [16]; at 33.0 µM 3% | [16]; at 100.0 µM 7%
